# Screens deposited in PubChem by National Center for Advancing Translational Sciences (NCATS).
# PLK1 PBD block = blocks phosphopeptide binding to human PLK1 polo-box domain. P53350. Plk1 PBD binding of FITC phosphopeptide, fluorescence polarization. Potency, µM, hits mostly inhibitors. hit rate 2.8% among 360,000. AID 720504; further: series mostly up to about 57 µM; nearly all actives have a fitted effect of over 65% in size
# Target sequence (P53350 whole entry, looked up, the tested form may be a part): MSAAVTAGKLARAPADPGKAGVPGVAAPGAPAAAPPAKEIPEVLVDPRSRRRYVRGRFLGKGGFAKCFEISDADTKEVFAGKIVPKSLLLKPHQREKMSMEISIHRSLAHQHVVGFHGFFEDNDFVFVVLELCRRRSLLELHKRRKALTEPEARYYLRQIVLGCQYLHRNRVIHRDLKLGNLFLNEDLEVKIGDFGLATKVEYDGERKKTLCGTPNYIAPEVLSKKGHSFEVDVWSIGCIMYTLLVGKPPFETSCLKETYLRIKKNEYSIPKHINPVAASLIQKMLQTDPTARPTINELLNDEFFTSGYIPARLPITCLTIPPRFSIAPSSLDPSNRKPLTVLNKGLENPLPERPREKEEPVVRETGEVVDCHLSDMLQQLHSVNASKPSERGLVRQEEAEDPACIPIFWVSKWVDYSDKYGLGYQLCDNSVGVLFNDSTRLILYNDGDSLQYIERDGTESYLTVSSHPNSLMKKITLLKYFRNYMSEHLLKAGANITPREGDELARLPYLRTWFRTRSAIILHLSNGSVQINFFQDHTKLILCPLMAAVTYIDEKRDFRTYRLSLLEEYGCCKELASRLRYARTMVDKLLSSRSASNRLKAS
# KAT2A inh = blocks human GCN5L2 histone acetyltransferase; GCN5L2 HAT assay, ThioGlo1 CoA-SH fluorescence; hit rate 0.21% among 390,000; Q92830; Potency, µM (highest dose often 58.9 µM), most hits filed as inhibitors
#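 Fluorescence readout, Ex340nm/Em540nm: ThioGlo1 (50uM final) reacts with free CoA thiol released as 20nM GCN5L2 acetylates H3(1-25) peptide (75uM) using acetyl-CoA (70uM). Compound and enzyme sat 15 min beforehand; 20 min room-temperature reaction.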
# PKM2 act = PKM2 (human) enzyme activation. P14618. purified PKM2, Kinase-Glo ATP luminescence, activation; response scale: 0% is enzyme alone, no compound. Potency, µM (titrated, usually from 57.5 µM), usual class: activators. hit rate 0.34% among 260,000; further: nearly all actives have a fitted effect of over 55% in size
#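 Purified hPK-M2 (>95% pure) converted ADP (0.1 mM final) to ATP with 0.5 mM PEP in 50 mM imidazole pH7.2, KCl, MgCl2, Tween 20, BSA; 1 h at room temperature. ATP detected by Kinase-Glo luminescence.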
# Mito fusion act = inhibitors of mitochondrial division or activators of mitochondrial fusion. Potency, µM (series often up to 46.1 µM), actives largely listed as activators. AID 485298. S. cerevisiae fusion-defective mutant growth rescue, CellTiterGlo 48 h. hit rate 0.23% among 320,000; further: nearly all actives have a fitted effect of over 45% in size
#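 Growth-rescue viability read-out: after 48 h at the non-permissive 37C in glycerol/ethanol YPEG, yeast mitochondrial fusion mutants are measured by CellTiterGlo luminescence; compounds (23 nl pinned per well) restoring growth score as division inhibitors or fusion activators.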
# VDR inh = inhibitors of human vitamin D receptor | VDR-SRC2-3 peptide fluorescence polarization, 2 h | Potency, µM, actives largely listed as inhibitors | P11473 | hit rate 0.93% among 400,000 | AID 504847
#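 After 23 nl compound addition and a short centrifugation, plates sat for 2 hours at ambient temperature; polarization of fluorescence then indicated loss of VDR binding to peptide SRC2-3.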
# GLS inh = inhibitors of human glutaminase (GLS). GLS enzymatic activity, qHTS titration. Potency, µM (highest dose often 45.5 µM), actives largely listed as inhibitors. hit rate 0.21% among 410,000. AID 624170
#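 hKGA in 45 mM KH2PO4 (pH 8.2), 0.02% Tween-20 with compound, then 1mM L-Glutamine (stock as added) plus glutamate oxidase/HRP/Amplex red coupling mix. Fluorescence read initially and after 30 min at RT; signal change reflects glutamate formation.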
# A number is an active result; 0 = inactive; ? = inconclusive; - = not tested or not shown; [ ] = dose if it differs, or a comment. Hits are enriched below; roughly 3.4% of the tested compounds scored in any of these assays. The call rests on the fitted dose curve; in most records, active means well fitted curve in the direction sought with a large enough effect; inconclusive means small, poorly fitted or top-dose-only effect, or another doubt; inactive means no such curve, though single readings can be large; an effect the other way counts as inactive or inconclusive.
SMILES,PLK1 PBD block,KAT2A inh,PKM2 act,Mito fusion act,VDR inh,GLS inh
COC(=O)C1=COC(O[C@H]2OC(CO)[C@H](O)C(O)C2O)[C@H]2C1C(=O)C[C@@H]2C (stereo partly drawn),-,-,-,-,0,-
O=C(O)c1ccccc1Nc1ccc(CCc2ccc(Cl)c(Cl)c2)cc1,-,11.2µM,-,-,35.5µM,-
CCO/C=C1/C(=O)N(c2ccc(OC)cc2)C(=O)c2ccccc21,17µM,0,-,0,0,0
Cc1cc(/C=C2\C(=N)N3C(SCc4ccccc4)=NSC3=NC2=O)c(C)n1Cc1ccccc1,0,0,0,0,0,0
Cc1ccc(CN(Cc2ccco2)C(=O)COc2cc(C)c(Cl)c(C)c2)cc1,-,0,-,-,0,0
N#C/C(=C(/O)c1ccccc1F)c1nc2cc(C(F)(F)F)ccc2s1,27µM,0,0,0,0,0
CC[C@]12c3[nH]c4cc(-c5ccco5)ccc4c3CCN1C(=O)[C@@H](CC(=O)NC/C=C(\C)CCC=C(C)C)C[C@@H]2C(=O)N1CCN(C(=O)C2CC2)CC1,0,?,-,-,?,0
Cc1cccc(C(=O)Nc2c(-c3ccccc3)nc3cc(C)ccn23)c1,-,0,-,-,0,0
CC(=O)OC(=C(OC(C)=O)c1ccccc1)c1ccccc1,0,-,-,-,0,0
S=c1[nH]nc(-c2cccnc2)n1/N=C/c1ccccc1,0,0,0,0,0,0
CCCCCCCN[C@H]1CCC[C@@H]1CCCCCCC(=O)O,-,-,-,-,0,-
O=C(c1ccco1)n1c(=S)nc2ccccn21,25µM,0,0,0,?,0
NC(=O)c1ccccc1OCc1nnc(-c2ccccc2Br)o1,0,0,0,0,0,0
CC1=NN(c2ccccc2)C(=O)/C1=C/c1cccs1,17µM,0,?,0,79µM,0
CC(C)(N)C(=O)N[C@@H](Cc1cnc[nH]1)C(=O)N[C@H](Cc1ccc2ccccc2c1)C(=O)N[C@H](Cc1ccccc1)C(=O)N[C@@H](CCCCN)C(N)=O,-,0,-,-,0,-
CS(=O)(=O)N1CCN(c2ccc(C(=O)NC34CC5CC(CC(C5)C3)C4)cc2[N+](=O)[O-])CC1,27µM,0,0,0,0,0
O=C(/C=C/c1ccc([N+](=O)[O-])cc1)NC1CC2CCC1C2 (stereo not drawn),5.97µM,0,0,0,?,0
CNC(=O)[C@H](C)[C@H]1C[C@]1(C)[C@H](NC(=O)OCc1ccccc1)c1ccccc1,-,-,0,-,-,-
O=C(COc1ccc(Cl)cc1)NCCc1csc(-c2ccc(C(F)(F)F)cc2)n1,-,0,-,-,0,0
Cc1nn(-c2ccccc2)c2c1C(c1ccccc1)C(C#N)=C(N)O2 (stereo not drawn),26.7µM,0,0,0,0,0
COc1cc(/C=N\Nc2nc(-c3ccc(C)cc3)c(NC(C)=O)s2)ccc1O,?,0,17.8µM,0,?,0
O=S(=O)(c1ccccc1Br)N1CCN(c2nc(-c3cccs3)nc3ccccc23)CC1,-,-,-,-,0,-
COc1ccc(C)cc1NC(=O)c1nnn(Cc2cccc(F)c2)c1N,38µM,0,0,0,0,0
OCCCNc1nc(-c2ccc(Cl)cc2)nnc1-c1ccc(Br)cc1,0,0,0,13µM,0,0
COc1cc(/C=C2/C(=O)NN(c3ccc(C)c(Cl)c3)C2=O)cc([N+](=O)[O-])c1O,?,0,-,0,?,0
CCOC(=O)CC1(CCc2ccccc2)Oc2ccccc2O1,0,-,-,-,-,-
CCOC(=O)c1c(NC(=O)C2C3C=CC(C3)C2C(=O)O)sc2c1CCC(CC)C2 (stereo not drawn),27µM,0,0,0,?,0
COc1ccc(OC)c(NC(=O)CCN2CCN(c3ccccc3OC)CC2)c1,0,0,0,0,0,0
CCOC(=O)c1c(NC(=O)/C=C/C(=O)O)sc(C)c1-c1ccc(Cl)cc1,0,0,0,0,40µM,0
